# Laboratory results as given in article PMC7862700, “An all-to-all approach to the identification of sequence-specific readers for epigenetic DNA modifications on cytosine”.
# How the values were obtained:
# Assay in all cases: DAPPL (digital affinity profiling via proximity ligation, sequencing); 10 mM Tris-HCl pH 7.5, 50 mM NaCl, 1 mM DTT, 4% glycerol, room temperature, 30 min; GST-TFs on glutathione beads, 16-mer random dsDNA library, 0.1% formaldehyde crosslink after washing; high values mean tight binding
# [1] = biological target: T1, FLI1 (Homo sapiens, UniProt Q01543 1-452); settings: protein: recombinant; tags: N-terminal GST; dsDNA, one strand shown
# T1 sequence: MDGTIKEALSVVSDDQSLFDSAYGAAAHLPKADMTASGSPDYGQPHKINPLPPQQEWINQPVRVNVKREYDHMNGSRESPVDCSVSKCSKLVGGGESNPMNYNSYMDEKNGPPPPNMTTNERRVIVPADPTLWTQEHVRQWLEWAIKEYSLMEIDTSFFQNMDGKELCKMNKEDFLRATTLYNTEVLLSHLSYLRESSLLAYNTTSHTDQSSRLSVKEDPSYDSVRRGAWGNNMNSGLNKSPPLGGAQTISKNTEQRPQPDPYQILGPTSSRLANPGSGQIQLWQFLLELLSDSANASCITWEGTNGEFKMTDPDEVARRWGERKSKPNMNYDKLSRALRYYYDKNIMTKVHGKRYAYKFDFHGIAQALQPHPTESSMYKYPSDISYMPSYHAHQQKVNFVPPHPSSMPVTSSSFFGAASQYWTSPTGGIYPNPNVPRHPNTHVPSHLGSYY
# Summary of the method: (§1)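 Sequencing on an Illumina NextSeq500 followed washing, crosslinking with 0.1% formaldehyde, proximity ligation (BsaI/T4 ligase, 1 h, 37 °C) and PCR amplification of pools that had been incubated for 30 min at room temperature with 200 nmole of a random double-stranded 16-mer DNA library in Tris/NaCl/DTT/glycerol buffer. Each pool held DNA-barcoded human transcription factors, expressed in yeast as GST fusions and captured on glutathione beads, plus a tag-only sample. Binding signal is a hexamer's read frequency for a factor divided by its frequency in the tag-only sample.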
# [2] = biological target: T2, ELK1 (Homo sapiens, UniProt P19419 1-428); settings: protein: recombinant; tags: N-terminal GST; dsDNA, one strand shown
# T2 sequence: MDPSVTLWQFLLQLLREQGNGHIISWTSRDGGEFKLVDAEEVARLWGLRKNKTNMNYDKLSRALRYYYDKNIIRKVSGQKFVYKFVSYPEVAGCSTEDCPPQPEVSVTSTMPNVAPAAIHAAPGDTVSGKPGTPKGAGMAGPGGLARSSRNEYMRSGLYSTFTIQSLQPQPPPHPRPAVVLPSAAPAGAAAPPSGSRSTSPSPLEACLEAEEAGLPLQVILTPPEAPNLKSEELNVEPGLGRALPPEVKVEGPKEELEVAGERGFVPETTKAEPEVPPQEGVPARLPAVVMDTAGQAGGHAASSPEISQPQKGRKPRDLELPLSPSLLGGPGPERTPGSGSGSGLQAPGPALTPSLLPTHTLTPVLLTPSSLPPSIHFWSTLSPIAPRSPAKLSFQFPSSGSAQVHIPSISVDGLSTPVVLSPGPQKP
# Summary of the method: as §1
# [3] = biological target: T3, GABPA (Homo sapiens, UniProt Q06546 1-454); settings: protein: recombinant; tags: N-terminal GST; dsDNA, one strand shown
# T3 sequence: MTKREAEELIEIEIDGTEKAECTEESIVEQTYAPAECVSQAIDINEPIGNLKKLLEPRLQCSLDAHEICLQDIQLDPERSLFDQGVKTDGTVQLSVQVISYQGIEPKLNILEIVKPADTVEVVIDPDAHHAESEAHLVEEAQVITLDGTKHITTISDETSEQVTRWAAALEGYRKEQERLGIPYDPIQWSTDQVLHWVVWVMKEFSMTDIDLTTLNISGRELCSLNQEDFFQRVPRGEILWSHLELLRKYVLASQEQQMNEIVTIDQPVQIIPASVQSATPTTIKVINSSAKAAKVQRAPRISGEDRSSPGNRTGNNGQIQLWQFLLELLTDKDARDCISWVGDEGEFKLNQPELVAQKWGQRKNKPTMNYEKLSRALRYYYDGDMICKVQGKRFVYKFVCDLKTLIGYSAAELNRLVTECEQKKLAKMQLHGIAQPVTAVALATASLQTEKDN
# Summary of the method: as §1
# [4] = biological target: T4, ERG (Homo sapiens, UniProt P11308 1-479); settings: protein: recombinant; tags: N-terminal GST; dsDNA, one strand shown
# T4 sequence: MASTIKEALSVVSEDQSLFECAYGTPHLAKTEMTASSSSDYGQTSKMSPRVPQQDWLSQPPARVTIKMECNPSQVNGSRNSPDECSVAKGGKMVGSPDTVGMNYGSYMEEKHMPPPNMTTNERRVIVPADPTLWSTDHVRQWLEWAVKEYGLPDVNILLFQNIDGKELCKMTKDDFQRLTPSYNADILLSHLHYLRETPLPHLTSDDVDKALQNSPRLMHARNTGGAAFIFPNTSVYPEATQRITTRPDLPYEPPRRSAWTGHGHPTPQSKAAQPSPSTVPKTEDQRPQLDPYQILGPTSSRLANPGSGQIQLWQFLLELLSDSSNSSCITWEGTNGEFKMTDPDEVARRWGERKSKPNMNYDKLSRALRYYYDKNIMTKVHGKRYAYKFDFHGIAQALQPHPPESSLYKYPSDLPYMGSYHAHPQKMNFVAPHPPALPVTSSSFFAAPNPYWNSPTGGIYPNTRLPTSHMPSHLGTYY
# Summary of the method: as §1
# [5] = biological target: ELF1 (Homo sapiens, UniProt P32519 1-619); settings: protein: recombinant; tags: N-terminal GST; dsDNA, one strand shown
# ELF1, sequence (P32519 whole entry): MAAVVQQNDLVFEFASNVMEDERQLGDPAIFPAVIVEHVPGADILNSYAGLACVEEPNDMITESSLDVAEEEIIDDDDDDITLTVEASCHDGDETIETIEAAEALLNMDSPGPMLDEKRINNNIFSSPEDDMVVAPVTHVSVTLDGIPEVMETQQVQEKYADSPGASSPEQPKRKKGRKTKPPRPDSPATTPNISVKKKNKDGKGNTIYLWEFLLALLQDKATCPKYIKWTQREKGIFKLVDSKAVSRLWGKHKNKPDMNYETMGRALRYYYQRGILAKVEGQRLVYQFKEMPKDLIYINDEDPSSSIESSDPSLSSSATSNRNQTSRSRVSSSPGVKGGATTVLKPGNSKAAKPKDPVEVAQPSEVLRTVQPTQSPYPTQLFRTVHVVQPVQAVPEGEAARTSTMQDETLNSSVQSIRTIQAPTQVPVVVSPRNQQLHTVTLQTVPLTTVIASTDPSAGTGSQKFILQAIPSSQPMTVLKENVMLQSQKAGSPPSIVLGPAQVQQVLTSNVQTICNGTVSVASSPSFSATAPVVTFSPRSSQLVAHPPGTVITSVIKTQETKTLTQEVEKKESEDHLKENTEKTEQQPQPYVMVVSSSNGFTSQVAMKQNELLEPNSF
# Summary of the method: as §1
# [6] = biological target: T5, EHF (Homo sapiens, UniProt Q9NZC4 1-300); settings: protein: recombinant; tags: N-terminal GST; dsDNA, one strand shown
# T5 sequence: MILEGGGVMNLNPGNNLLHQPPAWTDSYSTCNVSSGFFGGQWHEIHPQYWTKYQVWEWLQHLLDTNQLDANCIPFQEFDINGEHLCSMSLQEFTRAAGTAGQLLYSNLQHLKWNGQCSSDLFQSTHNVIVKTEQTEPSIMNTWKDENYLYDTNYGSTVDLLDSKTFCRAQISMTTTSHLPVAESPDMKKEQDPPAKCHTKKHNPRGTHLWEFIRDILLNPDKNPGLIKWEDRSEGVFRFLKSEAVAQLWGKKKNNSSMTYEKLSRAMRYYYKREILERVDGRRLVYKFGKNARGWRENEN
# Summary of the method: as §1
# [7] = biological target: SPI1 (Homo sapiens, UniProt P17947 1-270); settings: protein: recombinant; tags: N-terminal GST; dsDNA, one strand shown
# Summary of the method: as §1
# [8] = biological target: SPIB (Homo sapiens, UniProt Q01892 1-262); settings: protein: recombinant; tags: N-terminal GST; dsDNA, one strand shown
# SPIB, sequence (Q01892 whole entry): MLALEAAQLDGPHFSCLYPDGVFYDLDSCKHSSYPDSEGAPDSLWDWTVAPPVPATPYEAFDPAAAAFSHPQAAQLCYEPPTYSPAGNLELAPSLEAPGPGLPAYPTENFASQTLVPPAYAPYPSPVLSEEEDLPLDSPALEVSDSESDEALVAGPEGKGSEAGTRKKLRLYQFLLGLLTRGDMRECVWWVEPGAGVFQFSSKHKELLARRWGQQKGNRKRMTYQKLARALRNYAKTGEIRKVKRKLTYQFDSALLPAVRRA
# Summary of the method: as §1
# [9] = biological target: HSF1 (Homo sapiens, UniProt Q00613 1-529); settings: protein: recombinant; tags: N-terminal GST; chain copies: 3; dsDNA, one strand shown
# HSF1, sequence (Q00613 whole entry): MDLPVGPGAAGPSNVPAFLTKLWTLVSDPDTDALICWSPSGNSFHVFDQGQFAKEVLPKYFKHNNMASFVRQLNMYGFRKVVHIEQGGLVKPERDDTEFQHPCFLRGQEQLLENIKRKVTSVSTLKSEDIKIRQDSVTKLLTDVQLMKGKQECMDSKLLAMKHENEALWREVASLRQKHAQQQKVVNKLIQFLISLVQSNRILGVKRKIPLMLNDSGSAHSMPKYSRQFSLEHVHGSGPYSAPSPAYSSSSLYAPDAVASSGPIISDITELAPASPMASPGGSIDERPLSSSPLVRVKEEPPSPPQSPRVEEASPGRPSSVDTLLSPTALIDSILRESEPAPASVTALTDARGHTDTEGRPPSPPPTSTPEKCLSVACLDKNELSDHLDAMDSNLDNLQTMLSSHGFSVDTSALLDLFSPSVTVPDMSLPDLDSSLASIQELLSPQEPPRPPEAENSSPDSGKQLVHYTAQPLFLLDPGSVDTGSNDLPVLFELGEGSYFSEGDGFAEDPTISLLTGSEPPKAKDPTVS
# Summary of the method: as §1
# [10] = biological target: ELF4 (Homo sapiens, UniProt Q99607 1-663); settings: protein: recombinant; tags: N-terminal GST; dsDNA, one strand shown
# ELF4, sequence (Q99607 whole entry): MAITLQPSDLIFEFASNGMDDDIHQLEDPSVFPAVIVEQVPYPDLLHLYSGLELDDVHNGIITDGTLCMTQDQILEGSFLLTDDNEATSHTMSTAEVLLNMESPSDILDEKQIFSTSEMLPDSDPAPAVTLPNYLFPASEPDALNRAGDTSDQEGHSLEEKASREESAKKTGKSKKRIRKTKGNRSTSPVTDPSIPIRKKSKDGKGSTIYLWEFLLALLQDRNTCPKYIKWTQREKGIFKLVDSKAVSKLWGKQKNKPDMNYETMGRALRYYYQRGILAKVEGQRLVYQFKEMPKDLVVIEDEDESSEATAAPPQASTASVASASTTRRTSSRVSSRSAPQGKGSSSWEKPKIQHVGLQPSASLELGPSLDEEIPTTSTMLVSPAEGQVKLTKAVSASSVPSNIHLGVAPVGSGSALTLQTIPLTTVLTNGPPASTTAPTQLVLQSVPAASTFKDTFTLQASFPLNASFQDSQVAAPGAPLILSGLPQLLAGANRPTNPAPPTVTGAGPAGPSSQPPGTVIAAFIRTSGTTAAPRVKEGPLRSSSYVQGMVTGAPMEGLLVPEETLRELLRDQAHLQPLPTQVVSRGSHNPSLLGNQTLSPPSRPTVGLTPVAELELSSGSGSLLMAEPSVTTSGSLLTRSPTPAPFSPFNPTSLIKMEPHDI
# Summary of the method: as §1
sequence,measurement,setting,value
TCAGCT,binding signal,[1],"1.09 fold enrichment (6-mer frequency, TF over GST control)"
same,binding signal,[2],"1 fold enrichment (6-mer frequency, TF over GST control)"
same,binding signal,[3],"1.04 fold enrichment (6-mer frequency, TF over GST control)"
same,binding signal,[4],"1.06 fold enrichment (6-mer frequency, TF over GST control)"
same,binding signal,[5],"1.12 fold enrichment (6-mer frequency, TF over GST control)"
same,binding signal,[6],"1.11 fold enrichment (6-mer frequency, TF over GST control)"
same,binding signal,[7],"1.04 fold enrichment (6-mer frequency, TF over GST control)"
same,binding signal,[8],"1.09 fold enrichment (6-mer frequency, TF over GST control)"
same,binding signal,[9],"1.07 fold enrichment (6-mer frequency, TF over GST control)"
same,binding signal,[10],"1.03 fold enrichment (6-mer frequency, TF over GST control)"
